Hits are enriched below; roughly 6.4% of the tested compounds scored in any of these assays.
Gal4-VP16 FLuc: counter-screen for ROR gamma inhibitors: Gal4-VP16 reporter; Drosophila S2 Gal4-VP16 UAS-luciferase, luminescence, 20 h; Potency, µM (highest dose often 53.6 µM), for inactives: top-dose activity, negative = inhibition, most hits filed as inhibitors; actives 3.5% (n = 310,000);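 further: Gal4-VP16 expression switched on by copper sulfate through the metallothionein promoter; nearly all actives have a fitted effect of over 50% in size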
RORgamma inh: ROR gamma (mouse) transcription inhibition; P51450; Drosophila S2 Gal4-RORgamma UAS-luciferase reporter, 20 h; Potency, µM (doses to about 53.6 µM), without a hit: top-dose activity change, negative = inhibition, actives largely listed as inhibitors; actives 5.4% (n = 310,000); further: nearly all actives have a fitted effect of over 60% in size
Target sequence (P51450 whole entry, looked up, the tested form may be a part): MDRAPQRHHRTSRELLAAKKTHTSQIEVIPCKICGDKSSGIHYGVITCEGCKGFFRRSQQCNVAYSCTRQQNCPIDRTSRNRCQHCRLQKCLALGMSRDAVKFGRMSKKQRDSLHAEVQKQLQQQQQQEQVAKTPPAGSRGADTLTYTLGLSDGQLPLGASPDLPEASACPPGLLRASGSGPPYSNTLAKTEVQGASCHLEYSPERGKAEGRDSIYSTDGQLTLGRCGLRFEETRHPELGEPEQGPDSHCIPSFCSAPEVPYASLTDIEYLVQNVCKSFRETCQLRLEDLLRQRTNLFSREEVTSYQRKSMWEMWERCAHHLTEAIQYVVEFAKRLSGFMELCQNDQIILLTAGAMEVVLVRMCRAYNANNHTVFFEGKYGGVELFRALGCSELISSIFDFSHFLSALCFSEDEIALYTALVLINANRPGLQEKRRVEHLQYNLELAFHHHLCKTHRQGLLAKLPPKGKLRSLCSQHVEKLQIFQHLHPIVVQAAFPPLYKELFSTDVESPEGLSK
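Luciferase reporter read in Schneider cells carrying Gal4-RORγ (mouse) and UAS-Photinus luciferase; cells given compound 1 h before 700 uM copper sulfate induction, then incubated 20 h at ambient temperature.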
KinaseGlo FLuc: Kinase-Glo luciferase inhibition (counter-screen). Q27757. Kinase-Glo luciferase, ATP luminescence, 8 min. Potency, µM (doses to about 38.3 µM), for the others: top-dose activity change, negative = inhibition, most hits filed as inhibitors. actives 0.28% (n = 200,000). AID 1379; further: nearly all actives have a fitted effect of over 60% in size
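Recombinant Kinase-Glo luciferase, 10 uM ATP (linear range), luciferin; imidazole pH 7.2 / KCl / MgCl2 / Tween / BSA buffer; 8 min RT; luminescence.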
Active calls of the source: *; [ ] = another dose, or the depositor's remark. The call rests on the fitted dose curve; in most records, active means well fitted curve in the direction sought with a large enough effect; inconclusive means small, poorly fitted or top-dose-only effect, or another doubt; inactive means no such curve, though single readings can be large; an effect the other way counts as inactive or inconclusive. On the % scale 0 is the no-effect control and ±100 the full control effect; potency means the concentration at half of the fitted maximal effect.

CC(=O)n1cc(N(C(=O)CCl)c2ccc(C)cc2)c2ccccc21 was read as Gal4-VP16 FLuc inconclusive and RORgamma inh 11µM*.
`COc1cccc2c1Oc1ncccc1N(C(=O)CCC(=O)NCc1ccc(C)cc1)C2` gave Gal4-VP16 FLuc 0% and RORgamma inh 22%.
O=C(Oc1coc(CSc2ncccn2)cc1=O)c1ccco1 was read as Gal4-VP16 FLuc -4%, RORgamma inh -7% and KinaseGlo FLuc -4%.
Screening CCCCCCCCCCOC(=O)Cn1c(COc2ccc(OC)cc2)[n+](C)c2ccccc21 returned Gal4-VP16 FLuc 6.3µM* and RORgamma inh inconclusive.
For CCOC(=O)C(=CNc1cc(C(F)(F)F)ccc1N1CCOCC1)C(=O)OCC the results were Gal4-VP16 FLuc 5% and RORgamma inh 21%.
Screening CC(C)=CCNc1ncnc2c1c(C#N)cn2[C@H]1O[C@@H](CO)[C@@H](O)[C@@H]1O returned KinaseGlo FLuc -3%[7.66 µM].
For CCC(C)[C@H](NC(=O)N1CC(=O)Nc2ccccc21)C(=O)N[C@H](C(=O)O)c1ccccc1 (some centres undefined) the results were Gal4-VP16 FLuc 8% and RORgamma inh 2%.
O=C(Nc1cc2c(cc1C(=O)O)OCCCO2)c1ccc(F)cc1F was read as Gal4-VP16 FLuc 27% and RORgamma inh 40%.
`Cn1nnnc1SCC(=O)C(C)(C)C` gave Gal4-VP16 FLuc -21%, RORgamma inh 8% and KinaseGlo FLuc -7%.
Screening Cc1ccc2nc(NC(=O)CCCC(=O)O)sc2c1 returned Gal4-VP16 FLuc 0.79µM*, RORgamma inh 1.1µM* and KinaseGlo FLuc -5%.
`COc1ccc(CCn2c(=S)[nH]c3ccc(N4CCOCC4)cc3c2=O)cc1OC` gave Gal4-VP16 FLuc inconclusive, RORgamma inh 13µM* and KinaseGlo FLuc 0%.
For Nc1ccc(-c2ccc(N)c(C(=O)O)c2)cc1C(=O)O the results were Gal4-VP16 FLuc -23% and RORgamma inh -2%.
O=C(c1cc(Br)ccc1O)c1cc(Br)ccc1O was read as KinaseGlo FLuc -3%[7.66 µM].
OCCC1CN(Cc2cccc3nonc23)CCN1C1CCCCC1 (centres undefined) was read as Gal4-VP16 FLuc 1% and RORgamma inh 1%.
Screening CCCOc1cccc(-c2nc3ccccc3c(=O)o2)c1 returned Gal4-VP16 FLuc -22%, RORgamma inh 1% and KinaseGlo FLuc -1%.
For Cc1ccc(NC(=S)Nc2nc(CC(=O)Nc3ccccc3)cs2)cc1 the results were Gal4-VP16 FLuc 5.6µM*, RORgamma inh 1.4µM* and KinaseGlo FLuc -3%.
`Cc1nc2sccn2c1-c1csc(NCc2ccccc2)n1` gave Gal4-VP16 FLuc 1µM*, RORgamma inh inconclusive and KinaseGlo FLuc -3%.
`CCOc1ccc(N=Nc2ccc(N)cc2N)cc1` gave Gal4-VP16 FLuc 10µM* and RORgamma inh 8.9µM*.
Cc1ccc(C)c(NC(=O)c2nc(-c3ccccc3)n(-c3ccccc3)n2)c1 was read as Gal4-VP16 FLuc 13%, RORgamma inh inconclusive and KinaseGlo FLuc -2%.
`S=C(Nc1ccccc1Cl)NC1CCC(NC(=S)Nc2ccccc2Cl)CC1` (centres undefined) gave Gal4-VP16 FLuc 0% and RORgamma inh -31%.
O=C(Oc1cccc2cccnc12)c1cccc([N+](=O)[O-])c1 was read as Gal4-VP16 FLuc 3.2µM*, RORgamma inh 3.5µM* and KinaseGlo FLuc -3%.
For O=C(Nc1ccccc1)c1oc2ccccc2c1NC(=O)C1CC1 the results were Gal4-VP16 FLuc inconclusive and RORgamma inh -37%.
`CCn1cc(C(=O)O)c(=O)c2cnc(N3CCN(C(=S)Nc4ccccc4)CC3)nc21` gave Gal4-VP16 FLuc -7% and RORgamma inh 4%.
For S=C(NCCc1ccccc1)NCC(c1ccco1)N1CCCCC1 (centres undefined) the results were Gal4-VP16 FLuc inconclusive, RORgamma inh 10µM* and KinaseGlo FLuc -1%.
For CCc1nc2ccccc2n1Cc1ccc(F)cc1 the results were Gal4-VP16 FLuc 13%, RORgamma inh inconclusive and KinaseGlo FLuc 1%.
`COc1ccc(CNC2CC(C)N(C)CC2C)cc1OC` (centres undefined) gave Gal4-VP16 FLuc inconclusive and RORgamma inh -8%.
Screening COc1ccc2c(C)nc(Nc3nc(-c4ccccc4)cc(=O)[nH]3)nc2c1 returned Gal4-VP16 FLuc 4µM* and RORgamma inh 4.5µM*.
COCCCNC(=O)c1ccc2c(=O)n(C3CCCC3)c(=S)[nH]c2c1 was read as Gal4-VP16 FLuc inconclusive, RORgamma inh 14µM* and KinaseGlo FLuc 0%.
For CCOc1ccc(N2C(=O)S/C(=C\c3cccn3C)C2=O)cc1 the results were Gal4-VP16 FLuc -23%, RORgamma inh inconclusive and KinaseGlo FLuc 2%.
Cc1ccc(CNC(=O)c2ccc(N3CCCC3=O)cc2)cc1 was read as Gal4-VP16 FLuc 2%, RORgamma inh 10% and KinaseGlo FLuc 4%.
`Fc1ccc(-c2nnc(SCc3cccnc3)o2)cc1` gave Gal4-VP16 FLuc 9%, RORgamma inh -9% and KinaseGlo FLuc -1%.
Screening O=c1ccc(-c2nc3ccccc3n2Cc2ccc(Cl)cc2)c[nH]1 returned Gal4-VP16 FLuc 21% and RORgamma inh 65%.
Screening O=C(O)CCC(=O)N1CCN(c2ncccn2)CC1 returned Gal4-VP16 FLuc -11% and RORgamma inh -1%.
COc1cc(Cl)ccc1NC(=O)COc1ccccc1C(=O)NN was read as Gal4-VP16 FLuc -16%, RORgamma inh 12% and KinaseGlo FLuc 4%.
For CCc1cccc(CC)c1NC(=O)COC(=O)C1(C)CC1(Cl)Cl (centres undefined) the results were Gal4-VP16 FLuc -11%, RORgamma inh 1% and KinaseGlo FLuc 0%.
`CCCn1c(=O)c2ccccc2n2c(=S)[nH]nc12` gave Gal4-VP16 FLuc -6% and RORgamma inh -9%.
`N#Cc1ccc(/C=C\c2nccc3c2[nH]c2ccccc23)cc1` gave Gal4-VP16 FLuc 2.2µM*, RORgamma inh 0.45µM* and KinaseGlo FLuc 0%.
For Cc1ccc(S(=O)(=O)N2CCCC2C(=O)NCc2ccc3c(c2)OCO3)cc1 (centres undefined) the results were Gal4-VP16 FLuc 5%, RORgamma inh 6% and KinaseGlo FLuc -3%.
For COc1cccc(/C=N/n2c(COc3ccccc3)n[nH]c2=S)c1 the results were Gal4-VP16 FLuc inconclusive and RORgamma inh 7.1µM*.
For COc1ccc(/C=N/NC(=O)c2ccccc2F)cc1CN1CCN(c2ccc(F)cc2)CC1 the results were Gal4-VP16 FLuc inconclusive, RORgamma inh 32%[10 µM] and KinaseGlo FLuc 3%.
`Cc1ccc(-c2nc(N/N=C/c3ccncc3)c3ccccc3n2)cc1` gave Gal4-VP16 FLuc 0.28µM*, RORgamma inh inconclusive and KinaseGlo FLuc 2.2µM*.
Screening O=C1[C@@H]2[C@@H](C(=O)N1c1ccc(OCc3ccccc3)cc1)[C@@H]1c3ccccc3[C@@H]2[n+]2ccccc21 returned KinaseGlo FLuc -5%[7.66 µM].
Screening CCc1ccc(C(=O)Nc2nc3ccccc3[nH]2)cc1 returned Gal4-VP16 FLuc 4µM* and RORgamma inh 2.2µM*.

Screening data (PubChem)
